Source: ChEMBL document CHEMBL4513146, “CO-ADD screening of Karazin Kharkiv National University (Ukraine) compounds”
Measured potencies and affinities stand elsewhere.

tested on: Klebsiella pneumoniae; details: Concentration 32 ug.mL-1;; ASSAY_TEST Inhibition of Bacterial Growth; detection method Absorption (OD600); MEDIA CAMHB; plate type 384well; NBS; CORNING #3640; time 18 hr

Compound | Inhibition
CCOc1ccc(-n2ccn3c(SCC(=O)Nc4cccc(CC)c4)nnc3c2=O)cc1 | -1.92%
O=C(Cn1nc2c(Sc3ccccc3)nccn2c1=O)Nc1cccc(Cl)c1F | 13.46%
O=C(Cn1nc2c3c4c(sc3ncn2c1=O)CCCC4)NCc1ccc(F)cc1 | 9.92%
O=C(Cn1nc2c(Oc3ccccc3)nccn2c1=O)Nc1ccc(F)cc1F | 0.94%
CCCn1c(=O)c2sccc2n2c(=O)n(Cc3ccc(Cl)cc3)nc12 | 4.43%
Cc1ccc(Oc2nccn3c(=O)n(CC(=O)Nc4ccc(Br)cc4F)nc23)cc1 | 2.41%
Cc1ccc(C)c(NC(=O)Cn2nc3ccc(-c4ccc(C)c(C)c4)nn3c2=O)c1 | -9.48%
COc1ccc(-c2cc3c4nnc(SCC(=O)Nc5ccc(C#N)cc5)n4ccn3n2)cc1 | 5.83%
Cc1ccc(NC(=O)CSc2nc3ccccc3n3cnnc23)c(C)c1 | 0.98%
CCOc1ccc(C(=O)CSc2nnc3c(=O)n(-c4ccc(C)c(C)c4)ccn23)cc1 | 1.39%
O=C(Cn1nc2ccc(SC3CCCCC3)nn2c1=O)NCc1ccc(Cl)cc1 | 12.01%
Cc1cc(C)c(NC(=O)Cn2nc3c4c5c(sc4ncn3c2=O)CCCC5)c(C)c1 | 7.2%
CCc1nnc2c(SCC(=O)Nc3ccc(C)cc3Cl)nc3ccccc3n12 | 11.28%
Cc1ccc(-n2ccn3c(=O)n(Cc4ccccc4Cl)nc3c2=O)cc1C | 4.31%
COc1cccc(-n2ccn3c(SCC(=O)c4ccc(Br)cc4)nnc3c2=O)c1 | 9.61%
Cc1nnc2ccc(S(=O)(=O)N(Cc3ccccc3)c3cccc(F)c3)cn12 | 4.18%
O=S(=O)(c1cccn2c(SCc3c(F)cccc3Cl)nnc12)N1CCCC1 | 5.57%
CCOc1ccccc1NC(=O)Cn1nc2c3c4c(sc3ncn2c1=O)CCCC4 | 2.08%
CCc1nnc2ccc(S(=O)(=O)N(Cc3ccc(OC)cc3)c3ccc(F)cc3)cn12 | 10.6%
Cc1ccc(-c2ccc3nn(Cc4c(F)cccc4Cl)c(=O)n3n2)cc1 | 17.42%

Compound | Inhibition
CCCCc1ccc(NC(=O)CSc2nc3ccccc3n3c(C(C)C)nnc23)cc1 | 2.68%
O=C(CSc1nnc2c(=O)n(-c3ccc(F)cc3)ccn12)c1ccccc1Cl | 14.55%
O=C(Cn1nc2ccc(Sc3ccccc3)nn2c1=O)N1CCN(c2ccc(F)cc2)CC1 | 5.94%
Cc1cccc(Oc2nc3ccccc3n3c(=O)n(CC(=O)Nc4cccc(C#N)c4)nc23)c1C | 4.26%
O=C(CSc1nnc2c3cc(-c4ccc(F)cc4)nn3ccn12)NCc1ccc(Cl)cc1 | 0.77%
Cc1cccc(NC(=O)Cn2nc3ccc(-c4ccc(Cl)cc4)nn3c2=O)c1C | 8.72%
COC(=O)c1ccc(NC(=O)Cn2nc3c(Oc4cccc(OC)c4)nccn3c2=O)cc1 | 5.51%
CCc1ccccc1Sc1nccn2c(=O)n(CC(=O)Nc3ccc(C)cc3C)nc12 | 5.62%
Cc1ccc(-c2ccc3nn(Cc4ccc5c(c4)OCO5)c(=O)n3n2)cc1C | 2.14%
Cc1ccccc1NC(=O)Cn1nc2ccc(SC3CCCCC3)nn2c1=O | 2.21%
Cc1cc(C)cc(N(Cc2c(F)cccc2Cl)S(=O)(=O)c2cccn3cnnc23)c1 | 7.41%
Cc1cc2nn(CC(=O)Nc3cccc(C)c3C)c(=O)n2c(Nc2ccc(F)c(C)c2)n1 | 8.99%
COc1ccc(NC(=O)Cn2nc3c4cc(-c5ccc(C)cc5)nn4ccn3c2=O)cc1 | -1.42%
CCc1ccc(N(Cc2ccc(F)cc2)S(=O)(=O)c2cccn3c(CC)nnc23)cc1 | 6.32%
O=C(CSc1nnc2c(=O)n(-c3ccccc3)ccn12)Nc1ccc(Cl)cc1 | 8.54%
COc1cccc(CN(c2ccc(F)c(F)c2)S(=O)(=O)c2cccn3c(C)nnc23)c1 | 13.94%
CCCCOc1ccc(-c2cc3c4nnc(SCC(=O)NCc5ccc(OC)cc5)n4ccn3n2)cc1 | 6.37%
Cc1cc(C)c(NC(=O)Cn2nc3ccc(Sc4cccc(F)c4)nn3c2=O)c(C)c1 | 1.06%
Cc1cc2nn(CC(=O)NC(C)C)c(=O)n2c(-c2ccc(C(F)(F)F)cc2)n1 | 3.27%

tested on: Candida albicans; details: Concentration 32 ug.mL-1; ASSAY_TEST Inhibition of Fungal Growth; detection method Absorption (OD530)

Compound | Inhibition
CCOc1ccc(-n2ccn3c(SCC(=O)Nc4cccc(CC)c4)nnc3c2=O)cc1 | 12.86%
O=C(Cn1nc2c(Sc3ccccc3)nccn2c1=O)Nc1cccc(Cl)c1F | 0.76%
O=C(Cn1nc2c3c4c(sc3ncn2c1=O)CCCC4)NCc1ccc(F)cc1 | 15.82%
O=C(Cn1nc2c(Oc3ccccc3)nccn2c1=O)Nc1ccc(F)cc1F | -1.91%
CCCn1c(=O)c2sccc2n2c(=O)n(Cc3ccc(Cl)cc3)nc12 | 0.41%
Cc1ccc(Oc2nccn3c(=O)n(CC(=O)Nc4ccc(Br)cc4F)nc23)cc1 | 2.18%
Cc1ccc(C)c(NC(=O)Cn2nc3ccc(-c4ccc(C)c(C)c4)nn3c2=O)c1 | 0.94%
COc1ccc(-c2cc3c4nnc(SCC(=O)Nc5ccc(C#N)cc5)n4ccn3n2)cc1 | 1.48%
Cc1ccc(NC(=O)CSc2nc3ccccc3n3cnnc23)c(C)c1 | 26.16%
CCOc1ccc(C(=O)CSc2nnc3c(=O)n(-c4ccc(C)c(C)c4)ccn23)cc1 | 10.64%
O=C(Cn1nc2ccc(SC3CCCCC3)nn2c1=O)NCc1ccc(Cl)cc1 | 5.78%
Cc1cc(C)c(NC(=O)Cn2nc3c4c5c(sc4ncn3c2=O)CCCC5)c(C)c1 | 39.7%
CCc1nnc2c(SCC(=O)Nc3ccc(C)cc3Cl)nc3ccccc3n12 | 1.59%
Cc1ccc(-n2ccn3c(=O)n(Cc4ccccc4Cl)nc3c2=O)cc1C | 3.38%
COc1cccc(-n2ccn3c(SCC(=O)c4ccc(Br)cc4)nnc3c2=O)c1 | 5.24%
Cc1nnc2ccc(S(=O)(=O)N(Cc3ccccc3)c3cccc(F)c3)cn12 | 2.53%
O=S(=O)(c1cccn2c(SCc3c(F)cccc3Cl)nnc12)N1CCCC1 | -0.64%
CCOc1ccccc1NC(=O)Cn1nc2c3c4c(sc3ncn2c1=O)CCCC4 | 2.9%
CCc1nnc2ccc(S(=O)(=O)N(Cc3ccc(OC)cc3)c3ccc(F)cc3)cn12 | 0.7%
Cc1ccc(-c2ccc3nn(Cc4c(F)cccc4Cl)c(=O)n3n2)cc1 | -0.59%

Compound | Inhibition
CCCCc1ccc(NC(=O)CSc2nc3ccccc3n3c(C(C)C)nnc23)cc1 | 2.13%
O=C(CSc1nnc2c(=O)n(-c3ccc(F)cc3)ccn12)c1ccccc1Cl | 8.47%
O=C(Cn1nc2ccc(Sc3ccccc3)nn2c1=O)N1CCN(c2ccc(F)cc2)CC1 | 0.64%
Cc1cccc(Oc2nc3ccccc3n3c(=O)n(CC(=O)Nc4cccc(C#N)c4)nc23)c1C | 5.6%
O=C(CSc1nnc2c3cc(-c4ccc(F)cc4)nn3ccn12)NCc1ccc(Cl)cc1 | 7.94%
Cc1cccc(NC(=O)Cn2nc3ccc(-c4ccc(Cl)cc4)nn3c2=O)c1C | 0.72%
COC(=O)c1ccc(NC(=O)Cn2nc3c(Oc4cccc(OC)c4)nccn3c2=O)cc1 | 12.96%
CCc1ccccc1Sc1nccn2c(=O)n(CC(=O)Nc3ccc(C)cc3C)nc12 | 1.23%
Cc1ccc(-c2ccc3nn(Cc4ccc5c(c4)OCO5)c(=O)n3n2)cc1C | 1.11%
Cc1ccccc1NC(=O)Cn1nc2ccc(SC3CCCCC3)nn2c1=O | -1.85%
Cc1cc(C)cc(N(Cc2c(F)cccc2Cl)S(=O)(=O)c2cccn3cnnc23)c1 | 3.71%
Cc1cc2nn(CC(=O)Nc3cccc(C)c3C)c(=O)n2c(Nc2ccc(F)c(C)c2)n1 | 3.16%
COc1ccc(NC(=O)Cn2nc3c4cc(-c5ccc(C)cc5)nn4ccn3c2=O)cc1 | -0.28%
CCc1ccc(N(Cc2ccc(F)cc2)S(=O)(=O)c2cccn3c(CC)nnc23)cc1 | 33.96%
O=C(CSc1nnc2c(=O)n(-c3ccccc3)ccn12)Nc1ccc(Cl)cc1 | 0.98%
COc1cccc(CN(c2ccc(F)c(F)c2)S(=O)(=O)c2cccn3c(C)nnc23)c1 | -0.28%
CCCCOc1ccc(-c2cc3c4nnc(SCC(=O)NCc5ccc(OC)cc5)n4ccn3n2)cc1 | 17.75%
Cc1cc(C)c(NC(=O)Cn2nc3ccc(Sc4cccc(F)c4)nn3c2=O)c(C)c1 | 2.95%
Cc1cc2nn(CC(=O)NC(C)C)c(=O)n2c(-c2ccc(C(F)(F)F)cc2)n1 | 1.65%
